Reference: PubChem BioAssay AID1563 (The Scripps Research Institute Molecular Screening Center, 2009)
The other results are listed elsewhere or left out. Activity calls are given as the source filed them. Rule as the data show it: active = activation above about 21%; inactive = the rest.

Target: Sphingosine 1-phosphate receptor 1 (Homo sapiens) (UniProt P21453)
Experiment: activation of human S1P1 receptor – cell-based, counter-screen for S1P4 agonist project (AID 1563);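 also: 0% = vehicle wells and 100% = reference agonist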
Conditions: S1P1 agonist cell-based assay, at 4.98 µM, active compounds read high

Chain of Sphingosine 1-phosphate receptor 1 (Homo sapiens) (P21453 whole entry, looked up): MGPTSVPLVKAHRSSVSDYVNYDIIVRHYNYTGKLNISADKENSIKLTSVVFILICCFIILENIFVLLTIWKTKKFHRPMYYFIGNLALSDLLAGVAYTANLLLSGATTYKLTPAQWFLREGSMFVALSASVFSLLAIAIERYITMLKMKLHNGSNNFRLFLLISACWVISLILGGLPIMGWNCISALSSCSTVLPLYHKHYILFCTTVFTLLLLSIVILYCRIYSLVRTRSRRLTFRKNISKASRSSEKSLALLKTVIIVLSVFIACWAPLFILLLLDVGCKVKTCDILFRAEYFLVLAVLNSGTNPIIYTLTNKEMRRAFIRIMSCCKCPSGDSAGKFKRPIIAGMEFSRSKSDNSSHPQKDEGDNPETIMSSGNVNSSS

SMILES	activation
COc1ccc(C2CC(c3cccs3)=NN2c2ccccc2)cc1 (configuration not stated)	43.8% (active)
O=C(CSc1nnc(Nc2ccccc2)s1)Nc1cccnc1Cl	-2.54% (inactive)
CCC(=O)/C(=C(/O)c1ccccc1)c1nc2ccccc2[nH]1	-4.01% (inactive)
CCOc1ccc(-c2nnc(-c3ccco3)o2)cc1	2.5% (inactive)
Cc1cc(NC(=O)c2cc(-c3cccs3)on2)nn1Cc1ccc(Cl)cc1	4.89% (inactive)
CSc1sc(C(=O)NNC(=O)c2ccc(Cl)cc2)c2c1C=CCC2	2.26% (inactive)
CCn1c(CNC(=O)c2ccc(OC)c(OC)c2)nnc1SCC(=O)Nc1ccccc1	0.73% (inactive)
O=C(CSc1nncn1-c1cccnc1)N1CCOCC1	2.75% (inactive)
O=C(COC(=O)Cc1ccc(F)cc1)Nc1cc(S(=O)(=O)N2CCOCC2)ccc1N1CCCC1	5.34% (inactive)
C=CCn1c(SCn2nnc3ccccc3c2=O)nnc1-c1ccc(Cl)cc1	-1.97% (inactive)
CCC(C)NC(=O)C1c2ccccc2Oc2ccccc21 (configuration not stated)	0.8% (inactive)
Cc1noc(C)c1COC(=O)COc1ccc(-c2ccccc2)cc1	0.9% (inactive)
COc1ccc(N2C(=O)C(Cc3ccccc3)NC2=S)cc1 (configuration not stated)	-2.28% (inactive)
COc1ccccc1CNC(=O)CNC(=O)c1cn(-c2ccccc2OC)c(=O)c2ccccc12	-2.71% (inactive)
N/C(=N\OC(=O)Cc1ccc([N+](=O)[O-])cc1)c1ccccn1	-7.04% (inactive)
Cc1cc(C)c(C#N)c(SCC(=O)NN2CC(=O)N(c3ccccc3F)CC2=O)n1	-4.8% (inactive)
O=C(CSc1ccc(-c2ccc(F)cc2)nn1)Nc1ccc2c(c1)OCCO2	-2.21% (inactive)
